Set-up in all cases: scale not given: direction of the effect not stated beside the values
Assay [1] has as its target Protein translocase subunit SecA (Escherichia coli (strain K12)) (UniProt P10408). Kind of assay: Assay to Identify E. coli SecA ATPase Inhibitors. The assay is classed as functional. The note with it: 30 µM.
Assay [2] deals with T1, Ubiquitin-activating enzyme e1, putative (Leishmania donovani (strain BPK282A1)) (UniProt E9BSI1).
T1 sequence (whole entry): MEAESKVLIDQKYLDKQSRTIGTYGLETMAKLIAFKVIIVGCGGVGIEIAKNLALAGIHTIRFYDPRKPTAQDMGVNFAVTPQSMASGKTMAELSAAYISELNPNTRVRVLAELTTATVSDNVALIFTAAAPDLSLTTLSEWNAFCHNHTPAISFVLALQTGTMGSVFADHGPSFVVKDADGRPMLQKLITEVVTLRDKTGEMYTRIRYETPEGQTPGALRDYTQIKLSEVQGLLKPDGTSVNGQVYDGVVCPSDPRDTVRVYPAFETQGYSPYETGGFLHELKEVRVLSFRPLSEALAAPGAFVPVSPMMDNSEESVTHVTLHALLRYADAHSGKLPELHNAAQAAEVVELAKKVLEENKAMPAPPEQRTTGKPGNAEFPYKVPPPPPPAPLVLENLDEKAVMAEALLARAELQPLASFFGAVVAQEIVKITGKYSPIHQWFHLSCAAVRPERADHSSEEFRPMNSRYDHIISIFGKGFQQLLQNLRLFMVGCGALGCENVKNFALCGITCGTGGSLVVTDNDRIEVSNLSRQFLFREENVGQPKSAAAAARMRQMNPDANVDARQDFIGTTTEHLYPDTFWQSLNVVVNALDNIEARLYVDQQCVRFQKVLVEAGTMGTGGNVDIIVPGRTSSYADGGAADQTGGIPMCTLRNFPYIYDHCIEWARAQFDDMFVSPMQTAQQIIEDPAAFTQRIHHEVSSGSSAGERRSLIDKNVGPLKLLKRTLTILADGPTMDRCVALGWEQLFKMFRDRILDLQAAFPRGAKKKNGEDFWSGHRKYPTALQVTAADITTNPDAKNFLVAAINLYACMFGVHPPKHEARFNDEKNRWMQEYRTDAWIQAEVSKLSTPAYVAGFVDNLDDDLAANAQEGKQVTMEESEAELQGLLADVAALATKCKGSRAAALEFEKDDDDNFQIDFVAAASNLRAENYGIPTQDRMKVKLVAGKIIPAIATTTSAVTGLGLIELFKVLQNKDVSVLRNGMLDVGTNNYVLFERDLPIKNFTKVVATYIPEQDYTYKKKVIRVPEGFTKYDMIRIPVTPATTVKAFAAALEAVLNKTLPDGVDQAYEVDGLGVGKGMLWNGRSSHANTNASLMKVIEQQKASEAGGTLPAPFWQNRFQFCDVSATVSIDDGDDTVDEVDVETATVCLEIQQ
Description: Leishmania donovani Ubiquitin Activating Enzyme (LdE1). The assay is classed as functional. The note with it: 30 µM.

Assay [3] concerns the target AMP-activated protein kinase, AMPK (Homo sapiens) (UniProt P54646+O43741+P54619+Q9UGJ0+Q9Y478+Q13131+Q9UGI9). Description: AMP-dependent Kinase enzyme assay. An in vitro enzyme assay that detects ADP turnover that is directly proportional to AMPK activity. This uses naive AMPK that is activated during the assay with MK-8722. The note with it: 30 µM. It is filed as functional.

Assay [4] addresses Sialic acid-binding Ig-like lectin 9 (Homo sapiens) (UniProt Q9Y336). Description: Hs-Siglec9 ALPHAscreen SOP 20170721. The note with it: 10 µM. For orientation: Alpha assays give light when donor and acceptor beads are brought close together.
Another assay relates to Trypanosoma cruzi. Kind of assay: Trypanosoma cruzi phosphomannomutase and mannose-1-phosphate guanylyltransferase assay. The settings on record: 10 µM. It is filed as functional.
Assay [5] addresses T2, Arginase-2, mitochondrial (Homo sapiens) (UniProt P78540).
T2 sequence (whole entry): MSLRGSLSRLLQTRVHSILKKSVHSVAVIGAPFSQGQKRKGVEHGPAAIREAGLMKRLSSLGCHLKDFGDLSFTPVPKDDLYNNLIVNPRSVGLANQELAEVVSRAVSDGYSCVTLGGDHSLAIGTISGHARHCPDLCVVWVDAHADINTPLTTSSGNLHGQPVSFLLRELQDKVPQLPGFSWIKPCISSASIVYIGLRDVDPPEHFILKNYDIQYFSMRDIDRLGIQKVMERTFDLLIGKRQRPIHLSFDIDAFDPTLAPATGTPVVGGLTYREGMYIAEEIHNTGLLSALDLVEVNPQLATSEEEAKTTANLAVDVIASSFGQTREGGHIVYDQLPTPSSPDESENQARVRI
Description: in vitro enzyme assay to detect the production of urea directly proportional to the activity of Arginase II. Note: in the data most compounds retested in dose-response had high values. The assay is classed as functional. The note with it: 33.3 µM.

Assay [6] has as its target T3, Proteasome subunit beta (Trypanosoma cruzi) (UniProt O96673).
T3 sequence (whole entry): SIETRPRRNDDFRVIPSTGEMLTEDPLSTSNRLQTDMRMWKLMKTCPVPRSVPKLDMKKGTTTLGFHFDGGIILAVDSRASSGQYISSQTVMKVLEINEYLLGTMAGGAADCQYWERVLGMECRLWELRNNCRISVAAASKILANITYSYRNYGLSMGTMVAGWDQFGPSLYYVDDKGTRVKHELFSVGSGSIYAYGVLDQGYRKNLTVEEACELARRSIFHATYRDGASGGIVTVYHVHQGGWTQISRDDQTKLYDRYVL
Kind of assay: Trypanosoma cruzi proteasome chymotrypsin-like activity (TcProtChymo) assay. Note: in the data most compounds retested in dose-response had high values. The assay is classed as functional. The note with it: 9.37 µM.

A further assay is filed under the species Homo sapiens. Kind of assay: To identify inhibition of the IFN signalling (Jak-Stat) pathway via expression of an eGFP reporter gene under the control of an IFN-stimulated response element (ISRE) containing MxA promoter. The note with it: 30 µM. It is filed as functional.
Assay [7] has as its target T4, Tyrosyl-tRNA synthetase, putative (Trypanosoma cruzi (strain CL Brener)) (UniProt Q4DSP6).
T4 sequence (whole entry): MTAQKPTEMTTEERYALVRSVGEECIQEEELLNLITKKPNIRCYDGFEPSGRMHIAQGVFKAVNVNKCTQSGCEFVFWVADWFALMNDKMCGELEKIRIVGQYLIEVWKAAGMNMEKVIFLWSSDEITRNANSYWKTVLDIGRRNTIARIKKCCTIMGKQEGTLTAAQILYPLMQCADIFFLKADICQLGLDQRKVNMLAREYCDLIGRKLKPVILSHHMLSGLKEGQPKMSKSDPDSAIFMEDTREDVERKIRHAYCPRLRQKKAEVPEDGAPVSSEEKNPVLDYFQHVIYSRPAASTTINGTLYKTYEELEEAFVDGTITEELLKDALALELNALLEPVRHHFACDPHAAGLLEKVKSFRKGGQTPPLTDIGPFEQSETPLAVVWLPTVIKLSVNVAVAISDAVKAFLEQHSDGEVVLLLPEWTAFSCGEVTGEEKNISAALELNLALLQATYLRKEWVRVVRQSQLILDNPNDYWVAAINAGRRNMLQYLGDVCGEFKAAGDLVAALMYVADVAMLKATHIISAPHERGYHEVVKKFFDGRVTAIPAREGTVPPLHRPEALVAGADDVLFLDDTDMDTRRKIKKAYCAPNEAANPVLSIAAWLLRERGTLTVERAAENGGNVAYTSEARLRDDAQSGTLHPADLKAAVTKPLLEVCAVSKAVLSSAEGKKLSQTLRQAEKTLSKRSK
Kind of assay: Trypanosoma cruzi tyrosyl tRNA synthetase (TcYRS) _High Tyrosine SOP. Note: in the data most compounds retested in dose-response had high values. The assay is classed as functional. The note with it: 30 µM.

Assay [8] has as its target T4, Tyrosyl-tRNA synthetase, putative (Trypanosoma cruzi (strain CL Brener)). Kind of assay: Trypanosoma cruzi tyrosyl tRNA synthetase (TcYRS) SOP. It is filed as functional. The settings on record: 30 µM.
Assay [9] has as its target Chromo domain-containing protein 1 (Saccharomyces cerevisiae (strain ATCC 204508 / S288c) (Baker's yeast)) (UniProt P32657). Description: ScCHD-1 Enzyme Inhibition Assay. Note: in the data most compounds retested in dose-response had high values. The settings on record: 30 µM. It is filed as functional.

For some of these results: Results with a measured potency or affinity are listed apart.

Sequence of Chromo domain-containing protein 1 (Saccharomyces cerevisiae (strain ATCC 204508 / S288c) (Baker's yeast)) (P32657 whole entry, the tested form may be a part): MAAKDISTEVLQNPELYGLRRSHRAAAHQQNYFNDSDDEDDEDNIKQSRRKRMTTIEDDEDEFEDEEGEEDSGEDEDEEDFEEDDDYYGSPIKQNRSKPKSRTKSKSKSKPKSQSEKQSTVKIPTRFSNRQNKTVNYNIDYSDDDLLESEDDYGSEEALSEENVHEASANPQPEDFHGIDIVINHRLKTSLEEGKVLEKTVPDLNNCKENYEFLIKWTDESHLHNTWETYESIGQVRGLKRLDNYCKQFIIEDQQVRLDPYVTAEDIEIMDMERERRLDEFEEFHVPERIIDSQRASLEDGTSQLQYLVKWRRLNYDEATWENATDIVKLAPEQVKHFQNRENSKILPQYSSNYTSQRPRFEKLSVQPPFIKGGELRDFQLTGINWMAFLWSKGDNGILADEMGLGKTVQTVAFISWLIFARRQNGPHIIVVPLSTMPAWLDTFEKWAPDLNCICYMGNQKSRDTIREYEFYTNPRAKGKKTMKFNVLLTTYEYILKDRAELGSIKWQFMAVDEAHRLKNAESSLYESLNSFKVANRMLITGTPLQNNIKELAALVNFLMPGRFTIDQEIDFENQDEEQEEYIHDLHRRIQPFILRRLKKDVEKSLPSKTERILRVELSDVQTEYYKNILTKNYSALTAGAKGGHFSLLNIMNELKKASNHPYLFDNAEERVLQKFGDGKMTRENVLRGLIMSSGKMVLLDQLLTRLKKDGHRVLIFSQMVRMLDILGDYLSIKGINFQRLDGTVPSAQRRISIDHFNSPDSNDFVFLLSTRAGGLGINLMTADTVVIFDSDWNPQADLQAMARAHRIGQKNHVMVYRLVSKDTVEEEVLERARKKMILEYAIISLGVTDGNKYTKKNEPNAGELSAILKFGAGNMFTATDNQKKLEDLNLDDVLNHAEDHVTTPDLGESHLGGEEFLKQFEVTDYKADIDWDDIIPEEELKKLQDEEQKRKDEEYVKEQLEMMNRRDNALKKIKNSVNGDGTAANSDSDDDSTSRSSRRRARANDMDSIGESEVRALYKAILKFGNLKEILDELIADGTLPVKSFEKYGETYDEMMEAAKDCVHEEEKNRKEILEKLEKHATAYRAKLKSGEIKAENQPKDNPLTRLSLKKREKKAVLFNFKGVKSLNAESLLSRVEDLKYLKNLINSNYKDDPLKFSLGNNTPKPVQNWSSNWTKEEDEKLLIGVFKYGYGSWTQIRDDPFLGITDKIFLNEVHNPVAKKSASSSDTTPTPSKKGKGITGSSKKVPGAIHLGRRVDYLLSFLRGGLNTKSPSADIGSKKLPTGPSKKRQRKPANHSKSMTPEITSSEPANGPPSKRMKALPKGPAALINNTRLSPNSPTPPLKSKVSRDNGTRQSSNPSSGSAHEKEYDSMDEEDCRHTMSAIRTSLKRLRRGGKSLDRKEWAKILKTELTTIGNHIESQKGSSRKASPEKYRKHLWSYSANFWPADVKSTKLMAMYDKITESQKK
Sequence of Sialic acid-binding Ig-like lectin 9 (Homo sapiens) (Q9Y336 whole entry): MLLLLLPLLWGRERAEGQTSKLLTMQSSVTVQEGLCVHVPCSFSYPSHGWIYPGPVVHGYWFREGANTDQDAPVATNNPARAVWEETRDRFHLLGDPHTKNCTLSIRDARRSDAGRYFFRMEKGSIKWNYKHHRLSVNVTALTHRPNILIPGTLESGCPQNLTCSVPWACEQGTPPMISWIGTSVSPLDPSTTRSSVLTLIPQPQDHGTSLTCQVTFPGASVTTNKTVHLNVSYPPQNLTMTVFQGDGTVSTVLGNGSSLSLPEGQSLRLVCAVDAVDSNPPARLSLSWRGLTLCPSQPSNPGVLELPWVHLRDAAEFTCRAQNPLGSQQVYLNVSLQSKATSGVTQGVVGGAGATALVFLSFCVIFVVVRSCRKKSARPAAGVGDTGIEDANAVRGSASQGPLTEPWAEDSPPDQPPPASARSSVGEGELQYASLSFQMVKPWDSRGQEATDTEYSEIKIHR
Sequence of Protein translocase subunit SecA (Escherichia coli (strain K12)) (P10408 whole entry): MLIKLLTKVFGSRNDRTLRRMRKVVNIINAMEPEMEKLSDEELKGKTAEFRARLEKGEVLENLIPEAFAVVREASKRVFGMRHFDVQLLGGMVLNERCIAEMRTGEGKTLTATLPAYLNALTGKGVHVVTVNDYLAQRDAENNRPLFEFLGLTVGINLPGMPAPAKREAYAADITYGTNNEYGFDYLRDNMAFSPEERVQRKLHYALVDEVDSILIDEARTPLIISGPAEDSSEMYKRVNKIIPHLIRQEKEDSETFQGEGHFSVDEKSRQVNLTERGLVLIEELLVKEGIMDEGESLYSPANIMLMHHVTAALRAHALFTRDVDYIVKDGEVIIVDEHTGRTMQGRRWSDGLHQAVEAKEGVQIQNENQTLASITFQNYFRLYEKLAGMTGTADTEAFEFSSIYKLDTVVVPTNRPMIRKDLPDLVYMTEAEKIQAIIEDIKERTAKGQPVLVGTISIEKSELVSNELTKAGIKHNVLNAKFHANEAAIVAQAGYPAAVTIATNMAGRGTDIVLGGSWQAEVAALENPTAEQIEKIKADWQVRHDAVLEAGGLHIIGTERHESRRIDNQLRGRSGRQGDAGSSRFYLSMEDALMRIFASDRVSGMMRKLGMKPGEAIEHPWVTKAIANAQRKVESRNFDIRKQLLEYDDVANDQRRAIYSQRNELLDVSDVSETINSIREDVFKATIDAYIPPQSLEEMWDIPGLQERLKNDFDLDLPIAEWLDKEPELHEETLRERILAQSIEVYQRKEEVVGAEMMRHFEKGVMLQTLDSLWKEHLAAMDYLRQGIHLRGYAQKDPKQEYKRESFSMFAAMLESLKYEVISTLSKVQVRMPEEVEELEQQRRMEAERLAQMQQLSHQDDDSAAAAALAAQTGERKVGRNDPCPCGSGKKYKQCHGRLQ

As for `Cc1cc(C)nc(CCNC(=O)C(c2ccc(F)cc2)N(C)C)n1` (stereo not drawn), the Percent Effect in [1] is 6.75%; in assay [2] it was 11%; in [3], 8.61%; in assay [4], 2.2%; with Trypanosoma cruzi, -9.13%; in assay [5], -31.9%. The Percent Effect is 3% in assay [6]; 48.8% in the assay filed under Homo sapiens; 1.04% in assay [7]; 6.17% in assay [8]; -6.29% in [9].

As to `Cc1cnn(CC2CCCCN2Cc2nc(-c3ccoc3)no2)c1` (stereo not drawn), the Percent Effect in [1] was -1.89%; in [2], 16.2%; in assay [3], -6.06%; in [4] it was 4.87%; with Trypanosoma cruzi, 5.19%; in assay [5], -5.61%. Also, the Percent Effect is 7.75% in [6]; 21.5% in the assay filed under Homo sapiens; 8.37% in assay [7]; 23.5% in [8]; -6.74% in assay [9].

As to `Cc1ccc2ncnc(N3CCOCC3c3c(C)nn(C)c3C)c2c1` (stereo not drawn), the Percent Effect in assay [1] is -3.4%; in [2], 5.33%; in [3], -4.79%; in assay [4], 3.91%; in the assay with Trypanosoma cruzi, -0.487%; in [5], -0.521%. Also, the Percent Effect is 16% in [6]; 21.1% in the assay listed under Homo sapiens; 6.01% in assay [7]; 8.64% in [8]; -5.67% in assay [9].

Regarding `CCc1noc(C(C)N2CCN(c3ccc(C#N)cn3)CC2)n1` (stereo not drawn), the Percent Effect is -5.24% in [1]; 10.5% in assay [2]; 4.88% in assay [3]; -4.78% in assay [4]; -4.58% in the assay on Trypanosoma cruzi; -1.18% in [5]. Moreover, the Percent Effect in assay [6] was 14.9%; in the assay filed under Homo sapiens, 17.9%; in [7] it was 4.25%; in assay [8], 5.2%; in assay [9], -5.13%.

In the case of `O=C1CC(c2ccccc2)c2snc(C(=O)O)c2N1` (stereo not drawn), the Percent Effect in assay [1] is -3.07%; in assay [2], 6.67%; in assay [3], -2.59%; in assay [4], -2.64%; with Trypanosoma cruzi it was 2.95%; in assay [5] it was 20.9%. The Percent Effect in [6] was 29.4%; in the assay listed under Homo sapiens it was 1.29%; in assay [7] it was 3.17%; in assay [8] it was 7.69%; in [9] it was -12%.

For `CN(Cc1ccccc1)C1COC2(CCN(Cc3nccs3)CC2)C1` (stereo not drawn), the Percent Effect in assay [1] is -6.64%; in [2], 13.3%; in assay [3], -9.84%; in assay [4], 1.43%; in the assay on Trypanosoma cruzi, 3.09%; in assay [5] it was -51.1%. The Percent Effect in assay [6] was 4.79%; in the assay filed under Homo sapiens, -4.42%; in assay [7], 4.17%; in [8], 7.5%; in assay [9] it was -9.89%.

Take `CC(C)N1CC(C(=O)NCCOc2ccc3c(c2)OCO3)CC1=O` (stereo not drawn): the Percent Effect in assay [1] was 0.716%; in assay [2], 21.1%; in assay [3], -0.48%; in assay [4] it was -5.15%; in the assay on Trypanosoma cruzi it was 3.64%; in assay [5], 2.16%. Moreover, the Percent Effect was 12.1% in assay [6]; 4.59% in the assay filed under Homo sapiens; 8.37% in assay [7]; 23.5% in assay [8]; -9.09% in assay [9].

In the case of `COCc1ccccc1NC(=O)[C@@H]1CCCN1C(=O)c1ccco1`, the Percent Effect in assay [1] was -0.218%; in [2], 9.72%; in assay [3], -5.33%; in [4], 20.1%; in the assay on Trypanosoma cruzi, 2.82%; in assay [5] it was 6.62%. Moreover, the Percent Effect in [6] is 12.8%; in the assay filed under Homo sapiens, 8.02%; in assay [7], 1.05%; in assay [8], 5.13%; in [9] it was -1.82%.
